Sampled rows, rich in hits. Any-hit rate of the full collection: about 4.1%.
TRPM1 prom inh = reduces MITF-dependent TRPM1 promoter luciferase signal | SK-MEL-5 TRPM1 promoter luciferase, 24 h | inhibition, % at 12.5 µM | 330,000 compounds, 0.83% hits;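 active means mean inhibition across replicates of 60% or more, whatever share of single replicates reaches that level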
Peg3 prom inh-1 = Peg3 promoter activity inhibition. HeLa PEG-Prom luciferase reporter, luminescence, overnight. inhibition, % at 20 µM. 360,000 compounds, 1.7% hits. AID 588405;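 active means inhibition of at least 50% at 20 µM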
TWEAK Fn14 block = blocks TWEAK-Fn14 interaction in a reporter cell assay | TWEAK-stimulated Fn14 reporter cells, luciferase luminescence, 8 h | inhibition, % at 10 µM | 360,000 compounds, 2% hits; in the data active means inhibition above about 50%
Shn3 inh set2 = reduces Shn3 3'UTR luciferase signal in osteoblasts; Clone20 osteoblast Shn3 3'UTR firefly luciferase, 24 h; inhibition, % at 12.5 µM; 360,000 compounds, 0.52% hits;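 active means mean inhibition of at least 75% with every replicate also reaching 75%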;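 further: 0% = median of neutral control wells and 100% = pilot-screen positive control compound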
TROY signal inh = inhibitors of TROY-dependent NF-kB signaling; Q293 LMP1-TROYcd NF-kB luciferase reporter, 4 h; inhibition, % at 10 µM; 360,000 compounds, 0.98% hits;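 active means compounds whose plate-normalised and pattern-corrected inhibition of the luciferase reporter signal at the single screening dose is 50% or more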
EBV LMP1 NFkB = reduces LMP1-driven NF-kappaB luciferase signal. LMP1-induced NF-kappaB luciferase reporter cells, luminescence. inhibition, % at 12.5 µM. 350,000 compounds, 0.69% hits. AID 504558; in the data active means inhibition above about 41%;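 further: 0% = neutral control wells and 100% = reference inhibitor control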
Peg3 prom inh-2 = confirmation of Peg3 promoter inhibitors. shares compounds with Peg3 prom inh-1. HeLa PEG-Prom luciferase reporter, luminescence, overnight. inhibition, % at 20 µM. 1,300 compounds, 84% hits. AID 602417;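 active means at 20 µM dose, 40% or more inhibition averaged across four replicates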
An asterisk follows results filed as active; . = no result shown; ! = a repeat was not active.

SMILES	TRPM1 prom inh	Peg3 prom inh-1	TWEAK Fn14 block	Shn3 inh set2	TROY signal inh	EBV LMP1 NFkB	Peg3 prom inh-2
COc1ccccc1-n1c(SCC(=O)NC(C)(C)C)nc(O)c(Cc2ccccc2)c1=O	-9	6	1	-18	8	-5	.
CCCc1nc2c(=O)n(C)c(=O)nc-2n(C)n1	104*	104*	104*	97*	90*	90*	100*
CC1CCCN(c2ncnc3c2cnn3-c2ccc(Cl)cc2)C1 (centres undefined)	92*	73*	104*	78	89*	60*	86*
COc1cccc([C@@H]2CC=C(C(=O)O)[C@H](c3ccc(Br)cc3)N2S(=O)(=O)c2ccc(C)cc2)c1	7	3	8	12	5	-14	.
Cc1cc(C(=O)COC(=O)C2=COCCO2)c(C)n1-c1ccccc1	81*	60*	103*	37	87*	72*	72*
CC(C)C[C@@H]1Cc2[nH][nH]c(=O)c2[C@H](C(C)C)O1	.	.	31	.	7	.	.
CSc1ccc2c(c1)C(N1CCN(C)CC1)Cc1ccccc1S2 (centres undefined)	31	82*!	-30	1	-5	89*!	84*
O=C(Cn1ncc2c1-c1ccccc1OC2)N1CCN(Cc2ccccc2)CC1	3	11	17	12	24	-8	.
COc1cccc(-c2nc(NCC3CCCO3)c3ccccc3n2)c1O (centres undefined)	-8	15	35	-4	-36	-8	.
CC(C)c1ccc(NC(=O)CSc2nc(-c3ccccc3F)nc3nc[nH]c23)cc1	5	60*	3	12	19	3	25
CCC1CCCCN1S(=O)(=O)c1ccc(C(=O)Nc2nnc(-c3ccccc3Cl)o2)cc1 (centres undefined)	32	40	-227	58	18	23	.
Cc1nc2ccc(NC(=O)c3ccc(S(=O)(=O)N4CCOCC4)cc3)cc2s1	10	1	12	10	23	6	.
COc1cccc(NC(=O)Nc2cccc(C(=O)O)c2)c1	81*	67*	4	47	-22	61*	55*
NCCCNc1nc(N)c([N+](=O)[O-])c(NC2CCCCC2)n1	74*	67*	38	75	43	-12	80*
